# TGFb SMAD3 inh – TGF-b pathway inhibition | HepG2 CAGA-GFP TGF-b/SMAD3 reporter, GFP fluorescence, 18 h; TGF-beta stimulated, 500 pg/mL final | Potency, µM (highest dose often 46.1 µM), inactives show top-dose activity, negative = inhibition, actives largely listed as inhibitors | actives 1.2% (n = 410,000); also: % is scaled to controls: 0 for no effect and ±100 for the full control effect; nearly all actives have a fitted effect of over 65% in size
#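 Inhibition was scored as loss of TGF-beta-induced (500 pg/mL final, 18 hours, 37 degrees C) GFP in HEPG2 cells carrying a CAGA-GFP reporter, in DMEM with 1% FBS. Well GFP was summed per cell; Activity was normalised to unstimulated and stimulated DMSO wells, then concentration-response fitting.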
# ATXN2 expr inh – inhibitors of ATXN2 expression. HEK-293 ATXN2-luciferase reporter, luminescence, 24 h. actives 0.72% (n = 360,000). Potency, µM (top dose mostly 57 µM), for inactives: at the top dose activity change, negative = inhibition, hits mostly inhibitors. AID 1745845; also: % is scaled to controls: 0 for no effect and ±100 for the full control effect; nearly all actives have a fitted effect of over 55% in size
#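 ATXN2-luciferase reporter cells (luciferase flanked by upstream and downstream ATXN2 gene portions) were treated 24 h at 37 °C with compounds at up to 57 uM. SteadyGlo luminescence gave expression; GF-AFC fluorescence gave viability.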
# ATXN viability – reduces viability in counter-screen for ATXN expression inhibitors. S2 cells (HEK-293 line with an ATXN2-luciferase reporter) viability, CellTiter-Fluor protease fluorescence, 24 h. Potency, µM (top dose mostly 56.7 µM), usual class: cytotoxic. actives 0.49% (n = 400,000); also: nearly all actives have a fitted effect of over 40% in size
# HT1080-NT tox – kills 2HG-producing HT-1080-NT fibrosarcoma cells; HT-1080-NT fibrosarcoma viability, CellTiter-Glo ATP luminescence, 48 h; Potency, µM (top dose mostly 46.1 µM), without a hit: top-dose activity, negative = less viability, usual class: cytotoxic; actives 1.6% (n = 360,000);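 also: NT is the 2HG producing partner of a matched IDH1 knockdown line; 0% = DMSO-treated cells and -100% = media-only wells without cells; nearly all actives have a fitted effect of over 55% in size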
#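 Toxicity toward the 2HG-producing NT line was scored as %Activity, normalised to DMSO and no-cell wells, from CellTiter-Glo luminescence after 48 hours' treatment.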
# HT1080 IDH1KD tx – HT-1080 IDH1 knockdown cell toxicity (counter line) | HT-1080 IDH1 knockdown viability, ATP luminescence, 48 h | Potency, µM (doses to about 46.1 µM), for inactives: top-dose activity, negative = toxicity, hits mostly cytotoxic | actives 2% (n = 360,000);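 also: 0% = DMSO wells and -100% = cell-free medium wells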
#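 CellTiter-Glo luminescence after 48 h compound exposure at 37 degrees C of IDH1-knockdown HT-1080 cells in 5% FBS RPMI. %Activity scaled between DMSO wells and cell-free media wells, with curves fitted and assigned curve classes.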
# HepG2 tox – HepG2 cytotoxicity, counter-screen for TGF-b inhibitors. HepG2 CAGA-GFP viability, ATP luminescence, 18 h. Potency, µM (highest dose often 46.1 µM), for the others: at the top dose activity change, negative = cytotoxicity, hits mostly cytotoxic. actives 0.76% (n = 410,000). AID 588856
#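 CellTiter-Glo luminescence gave cytotoxicity after 18 hours at 37 degrees C. The cells were HepG2 CAGA-GFP in 1% FBS DMEM, stimulated with 500 pg/mL TGF-beta after compound addition. %Activity was normalised to no-cell wells (complete cell-killing) and DMSO (no toxicity), and curves were fitted and classified.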
# * marks the source's active call; other numbers are inactive results; i = inactive; ? = inconclusive; nt = no result shown; [ ] = remark or other dose. This is a sample that favours compounds with a hit; in the whole collection about 3.8% have one here. Calls follow the shape of the dose curve; as a rule, active = well fitted curve in the direction sought with a large enough effect; inconclusive = small, poorly fitted or top-dose-only effect, or another doubt; inactive = no such curve, though single readings can be large; an effect the other way counts as inactive or inconclusive. Potency is read from the fitted curve at half-maximal effect.
SMILES,TGFb SMAD3 inh,ATXN2 expr inh,ATXN viability,HT1080-NT tox,HT1080 IDH1KD tx,HepG2 tox
Cc1ccc(NC(=O)C2CCC(CNS(=O)(=O)c3csc(C(N)=O)c3)CC2)cc1Cl (stereo not drawn),-19%,-8%,i,nt,nt,-29%
C(=C\c1ccccc1)/CSc1nnc(-c2ccccn2)n1Cc1ccco1,?,-19%,?,5.8µM*,4.1µM*,-6%
COc1cc(CCC(=O)Nc2ncc(C)s2)cc(OC)c1OC,1%,6%,?,13%,1%,3%
Cc1ccc(NC(=O)CCl)cc1S(=O)(=O)N1CCCCCC1,?,?,?,16µM*,8.2µM*,-41%
NNC(=O)c1cccc(S(=O)(=O)Nc2cccc(C(F)(F)F)c2)c1,-8%,nt,i,-16%,-3%,22%
CCOc1ccc(/C=N/NC(=O)c2c(C)n(C)c3ccc(OC)cc23)cc1,?,-11%,i,?,?,27%
CCC(C)Nc1nc(-c2c[nH]c3ccccc23)cs1 (stereo not drawn),13µM*,-11%,?,?,?,-59%
COc1ccc(N2CCN(CC(=O)Nc3ncc(C)s3)CC2)cc1,-5%,nt,?,-2%,-15%,0%
O=C(c1ccco1)N1CCN(CCOCCOc2cccc3ccccc23)CC1,-25%,-19%,i,-7%,-25%,-33%
COc1ccccc1C/C(N)=N/OC(=O)c1ccc(C)c([N+](=O)[O-])c1,-6%,-5%,i,-2%[9.24 µM],10µM*,2%
Cc1ccc(C(=O)Nc2c(-c3cccs3)c(=O)c3ccccc3n2C)cc1,?,-9%,?,?,?,14µM*
CCc1cccc(NC(=O)Cn2cc(C=O)c3ccccc32)c1,?,nt,i,?,16µM*,-25%
CC1(C)C(=O)C=CC(=O)C(C)(C)C(=O)C=CC(=O)C(C)(C)C2=CC=C(O2)C(C)(C)C(=O)C=CC1=O,-6%,25µM*,nt,0%,?,-15%
Cc1nn(Cc2ccc(Cl)cc2Cl)c(C)c1NC(=O)c1sc2ccccc2c1Cl,-3%,-33%,?,11%,10%,-1%
FC(F)Oc1ccc(NC(=S)Nn2cnnc2)cc1,16µM*,?,i,2%,-1%,2%
CN(C)c1ccc(C=Nc2cnc3ccccc3c2)cc1,6%,nt,nt,nt,nt,-6%
Cc1c(CN(C)C)c2c(n1Cc1ccccc1)C(=O)c1ccc(Br)cc1-2,?,?,?,18µM*,?,18µM*
O=C(Cc1cccc2ccccc12)NCC(=O)N1CCN(Cc2cccc(C(F)(F)F)c2)CC1,11µM*,nt,i,-23%,-23%,-36%
Cc1ccccc1Cn1c(=N)n(CC(=O)c2ccco2)c2ccccc21,10µM*,-23%,i,?,?,-24%
CCCCn1nnnc1C(c1cc2ccccc2o1)N1CCN(c2cc(C)nc3ccccc23)CC1 (stereo not drawn),nt,?,4.5µM*,18µM*,?,nt
COc1cc(NC(=O)CCNS(=O)(=O)c2ccc3c(c2)CCN3C(=O)C2CC2)cc(OC)c1,15%,17%,i,nt,nt,-19%
O=C(CSc1ncc2c(n1)-c1cc(Cl)ccc1N(Cc1ccccc1F)S2(=O)=O)Nc1cccc(C(F)(F)F)c1,-13%,7%,i,nt,nt,-29%
CCn1c2ccc(C)cc2c2nnc(SCCN3CCCCC3)nc21,-7%,-19%,i,?,23µM*,-22%
N=c1c2c(ncn1Cc1ccco1)Oc1c(ccc3ccccc13)C2c1ccccc1 (stereo not drawn),0%,?,?,16µM*,?,-28%
NC(=S)N=Nc1c(O)n(Cc2ccc(Br)cc2)c2ccccc12,?,?,?,?,3.7µM*,-52%
SMILES,TGFb SMAD3 inh,ATXN2 expr inh,ATXN viability,HT1080-NT tox,HT1080 IDH1KD tx,HepG2 tox
COc1ccc(COc2ccsc2C(=O)Nc2ccc(Cl)cc2)cc1,-13%,-25%,?,?,?,-54%
CCCCNc1c(-c2cccc(SC(C)CC)c2)nc2ccc(Cl)cn12 (stereo not drawn),?,0%,i,0%,-13%,-20%
COCCC1CCCCN1C(=O)c1cc(COc2ccc(C)nc2)on1 (stereo not drawn),-10%,6%,i,21µM*,-10%,-4%
Cc1c(O)c2c(c(C(=O)/C=C/c3ccccc3)c1O)OC(C)(C)C=C2,11µM*,nt,nt,nt,nt,-45%
COc1cc(=O)n2c(c1C(=O)NCc1ccco1)CCN(Cc1cccc(C(F)(F)F)c1)CC2,nt,nt,i,nt,nt,nt
O=C(CCS(=O)(=O)c1nc(-c2ccc3c(c2)OCO3)cc(C(F)(F)F)n1)Nc1ccc(Br)cc1,?,nt,nt,nt,nt,-105%
CSc1nc(C)cc(Nc2c(C)cc(C)cc2C)n1,?,-15%,?,nt,nt,3%
Cc1ccc2c(n1)Oc1ccc(C(C)C(=O)OCC(=O)N(C)C)cc1C2 (stereo not drawn),nt,32%,i,nt,nt,nt
Oc1ccc(Cc2ccccc2)c2cccnc12,-20%,?,i,?,?,-5%
CCOc1ccc(CNC(=O)C2CCN(C(=O)c3sccc3-n3cccc3)CC2)cc1,nt,nt,nt,nt,nt,-30%
COC(=O)c1ccc2nc(-c3ccc(F)cc3)c(Cc3ccccc3OC)n2c1,nt,-12%,?,13%,9%,nt
CC1(C)CC(=O)C(C(C2=C(O)CC(C)(C)CC2=O)c2ccc(Br)s2)C(=O)C1 (stereo not drawn),10µM*,?,?,-27%,?,-3%
O=C(CCCCn1c(=O)c2ccccc2n(Cc2ccc(F)cc2)c1=O)NCc1ccco1,-1%,-20%,?,18µM*,-15%[9.24 µM],1%
CC(C)(C)c1ccc(C(=O)Nc2ccc(O)c3c(=O)cc(-c4cccc(Cl)c4)oc23)cc1,5%,8%,i,8%,1%,-3%
CC(C)C[C@@H](CN1CCCC1CN1C(=S)NC[C@@H]1Cc1ccccc1)N1C[C@H](Cc2ccc(O)cc2)N(CC2CCCCC2)C1=S (stereo partly drawn),nt,-37%,?,?,?,nt
COc1cc(/C=C2\C(=O)ON=C2c2ccccc2)cc(Br)c1O,?,-22%,i,16µM*,?,-57%
O=C(NC1CCCCCC1)c1ccc2c(c1)sc1nc(-c3ccc(F)cc3)cn12,-8%,nt,nt,nt,nt,-11%
COCCCNC(=O)c1sc2nc(C)c(C(=O)Nc3ccc(C)cc3C)c(-c3ccccc3Cl)c2c1N,0%,-7%,i,nt,nt,-4%
CCNc1cc(NC2CCC(O)CC2)nc(Nc2ccc3c(ccn3Cc3ccccc3)c2)n1 (stereo not drawn),nt,-19%,nt,nt,nt,nt
CCOc1ccc(-c2c[n+]3c(n2-c2ccccc2)CCCCC3)cc1,?,?,i,?,18µM*,-42%
CC1C(=O)CC(c2ccccc2)N(C)C1c1ccccc1 (stereo not drawn),2%,-21%,i,-26%,-1%,-2%

# Assay outcomes (PubChem BioAssay)
